Screen size: about 350,000 compounds; about 31,000 (8.9%) were called active. Inconclusive results (about 15%) are left out. What follows is part of a selection rich in actives, with near analogues and random picks from the rest. Values without a mark were called inactive. Calls follow the shape of the dose curve; as a rule, active = well fitted inhibition curve with a large enough effect; inconclusive = small, poorly fitted or top-dose-only effect; inactive = no such curve, though single readings can be large or run the other way.
molecular target: Histone-lysine N-methyltransferase EHMT2 (Homo sapiens) (UniProt Q96KQ7); test: qHTS Assay for Inhibitors of Histone Lysine Methyltransferase G9a; settings: G9a H3K9 monomethylation, AlphaScreen, 2 h; series mostly up to 59 µM; activity, negative = inhibition: at the top concentration; also: nearly all actives have a fitted effect of over 75% in size
Sequence (Q96KQ7 913-1193 limits assumed): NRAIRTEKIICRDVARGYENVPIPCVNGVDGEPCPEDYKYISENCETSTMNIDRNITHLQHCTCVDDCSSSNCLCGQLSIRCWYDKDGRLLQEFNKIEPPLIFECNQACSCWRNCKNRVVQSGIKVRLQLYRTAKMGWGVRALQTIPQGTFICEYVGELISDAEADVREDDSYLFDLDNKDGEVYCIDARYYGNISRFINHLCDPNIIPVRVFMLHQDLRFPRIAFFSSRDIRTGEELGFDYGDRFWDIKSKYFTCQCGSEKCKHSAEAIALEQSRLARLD
Source text: Methylated lysines, on the N-terminal tails of histone proteins serve as epigenetic markers to recruit factors that can then modify local chromatin structure to lead to functional consequences. G9a and other members of the SUV39 family of the SET domain-containing superfamily of histone lysine methyltransferases (HMT) have been identified to specifically methylate Lys9 of histone H3 (H3K9). G9a catalyzes the mono- and di-methylation of H3K9 in mammalian euchromatic regions, where the resulting H3K9me2 is indicative of transcriptional repression. […] The inhibition of G9a will result in transcriptional activation and work synergistically with DNA methyltransferase and histone deacetylase inhibitors, to kill cancer cells. This qHTS assay for identification of G9a inhibitors is a chemiluminescence based AlphaScreen (PerkinElmer). Methylation of biotinylated-histone peptide is measured through specific antibody-based detection, in conjunction with streptavidin-coated donor and anti-IgG antibody-coated acceptor beads. The method is particularly well suited for detection of inhibitors acting by the desired histone peptide competitive mechanism and is applicable to testing other HMTs. Although AlphaScreen has significant advantages with its utility in a variety of epigenetic target assays, the primary screening data provided in this deposition should be used with caution due to the prevalence of screening artifacts. An AlphaScreen counterscreen is highly recommended to be run against any putative actives to eliminate non specific artifacts. Alternatively, one can use other AlphaScreen assays in PubChem to filter out promiscuous hits. Quinn et al. A chemiluminescence-based method for identification of histone lysine methyltransferase inhibitors. Mol Biosyst 6(5): 782-8. 2010. PMID: 20567762 [2] Baell,Holloway. New substructure filters for removal of pan assay interference compounds (PAINS) from screening libraries and for their exclusion in bioassays. J Med Chem. 53(7):2719-40. 2010. PMID: 20131845 NIH Molecular Libraries Probe Production Network [MLPCN] NIH Chemical Genomics Center [NCGC] Structural Genomics Consortium (SGC) NIH Grant: 5U54 MH084681-02
To each well of a 1,536w plate, 2ul of HMT enzyme (final 20nM) were added, using a nanoliter dispenser. The G9a- and GLP-inhibitor BIX-01294 (CID: 25150857) are used as an intraplate control, with a 16-point titration in duplicate. A Kalypsys pin-tool transferred 23nl of library compound solution in DMSO to each well. Following a 15 min incubation of enzyme with compounds at room temperature, 1ul mixture of b-H3K9 peptide substrate (final 500nM) and SAM cofactor (final 20uM) were added. Reactions were allowed to proceed at room temperature for 2 hours. Methylated b-H3K9 peptide product was detected with 0.5 ug/mL rabbit polyclonal anti-monomethyl histone H3K9 antibody (Abcam Inc., Cambridge, MA) and 20 ug/mL each streptavidin-coated donor and anti-rabbit IgG acceptor AlphaScreen beads. Antibody and beads were added in a 1ul dispense, for a final volume of 4ul, and plates were incubated, protected from the light, for 10 min at room temperature. Microplates were then read on an EnVision multilabel plate reader using the 1,536 plate HTS AlphaScreen aperture (excitation time 80 ms, measurement time 240 ms).
% is scaled to controls: 0 for no effect and ±100 for the full control effect; potency is read from the fitted curve at half-maximal effect.

SMILES	activity, negative = inhibition	Potency
CC(CC(=O)Nc1cc(C(F)(F)F)ccc1Cl)c1ccccc1 (configuration not stated)	9.26%	
COc1ccc(OC)c(NC(=O)CN2CCCN(Cc3cc(C)ccc3C)S2(=O)=O)c1		inactive
COC(=O)c1cccc(NC(=O)CSc2nc(C)cc(=O)[nH]2)c1	-39.9%	
CCOc1ccc(C(=O)NCC(=O)N2CCCCCCC2)cc1OCC	8% [at 0.501 µM]	
NC(=O)C1CCN(C(=O)c2ccc3c(=O)n(Cc4cccc(Br)c4)c(=S)[nH]c3c2)CC1		39.8 µM (active)
O=C(CSc1nccn1Cc1ccc(Cl)cc1)NCc1ccccc1	-22.1%	
COc1ccc(-c2nc(SCC(=O)N3CCCC3)n[nH]2)cc1	21.1% [at 102 µM]	
CCc1ccc2nc3sc(C(=O)Nc4nnc(CC)s4)c(N)c3cc2c1	-8.03% [at 12.7 µM]	
COc1cccc(Cn2c(CNS(=O)(=O)c3ccc(Cl)s3)nc3cccnc32)c1	17.3%	
CN1CCN(Cc2c(O)ccc3c2oc(=O)c2ccccc23)CC1	-28% [at 2.33 µM]	
CCCC(=O)N1c2ccc(-c3csc(N)n3)cc2CC1C (configuration not stated)		70.8 µM (active)
CCc1ccc(-c2nn(-c3ccccc3C)cc2C(=O)N2CCN(C3CCS(=O)(=O)C3)CC2)cc1 (configuration not stated)	5.96% [at 12.7 µM]	
Cc1ccccc1Nc1nc(N)nc(CN2CCN(c3ccccn3)CC2)n1	-45.5% [at 12.7 µM]	
O=C(CSc1nc2ccccc2c(=O)n1CCCO)NC1CC1	-11.2% [at 2.33 µM]	
CCC(C(=O)Nc1cccc(-c2nc3cccnc3s2)c1C)c1ccccc1 (configuration not stated)	8.59%	
COc1cccc(NC(=O)CN(C)C(=O)/C=C/c2cn(-c3ccccc3)nc2-c2cccs2)c1	-31.2% [at 102 µM]	
COc1cc2c(cc1O)[C@H](Cc1ccc(Oc3cc(C[C@@H]4NCCc5cc(OC)c(O)cc54)ccc3O)cc1)NCC2		12.6 µM (active)
CCn1c(=N)n(CC(=O)c2cccc(OC)c2)c2ccccc21		44.7 µM (active)
CCOCCCNc1nc(-c2ccccc2)nc2ccccc12	14.1% [at 102 µM]	
CCOc1ccc(C(=O)CCN2CCOCC2)cc1		39.8 µM (active)
COc1ccccc1CNS(=O)(=O)c1cc(Br)cc2c1N(C(C)=O)C(C)C2 (configuration not stated)	2.53%	
O=C(Nc1ccc(F)cc1F)c1ccc2c(=O)n3c(nc2c1)CCCCC3	-21.5%	
CCOC(=O)c1cccc(NS(=O)(=O)c2cn(C)c(C)n2)c1	8.15%	
O=C(COc1ccc(Cl)cc1)Nc1ccc(-c2nc3cc(Cl)ccc3o2)c(O)c1	35.9%	

SMILES	activity, negative = inhibition	Potency
CCCCCCC(=O)N(O)C1CC(=O)N(c2ccccc2)C1=O (configuration not stated)		0.794 µM (active)
CC(=O)Nc1ccc(NC(=O)CCN2C(=O)C3CC=CCC3C2=O)cc1 (configuration not stated)	-17% [at 12.7 µM]	
Cc1ccc(NS(=O)(=O)c2ccc3c(c2)CC(=O)N3)cc1Cl	-0.894% [at 12.7 µM]	
Oc1ccc2ccccc2c1C=Nc1ccccc1		2.51 µM (active)
Cc1ccc(SCC(=O)Nc2ccc3oc(-c4ccccc4F)nc3c2)cc1	6.8%	
CC(C)c1ccc(NC(=S)NNc2ccc(Cl)c(C(=O)O)c2)cc1		10 µM (active)
COc1cccc(-n2cc(C(=O)O)c3ccccc3c2=O)c1	-46.3% [at 102 µM]	
CCCN(CCC)CCCNC(=O)Cn1cc2c(n1)-c1c(oc(C(=O)N3CCCC3)c1C)CC2	-27.7%	
C/C(=C\C(=O)c1ccccc1)Nc1cccc(O)c1		50.1 µM (active)
O=c1cnnc(Nc2ccccc2)[nH]1	14.3% [at 102 µM]	
O=C(Cc1ccc(Cl)cc1)NCc1nc(-c2ccccc2)no1	2.46% [at 102 µM]	
CCC(=O)c1ccc(OCC(=O)OCC(=O)N2CCc3ccccc3C2)cc1	-11.3% [at 2.33 µM]	
COc1ccc(/C(O)=C2/C(=O)C(=O)N(CCCN(C)C)C2c2ccccc2)cc1OC (configuration not stated)	20.6%	
O=C(c1ccc(CN2CCOCC2)cc1)N1CCN(c2ccccc2F)CC1	15.9%	
CCC(=O)N1c2ccccc2CC1C(=O)N1CCN(c2ccccc2F)CC1 (configuration not stated)	0.329% [at 12.7 µM]	
CC1CC(C)CN(c2ccc(S(=O)(=O)N3CCOCC3)cc2)C1 (configuration not stated)	-7.51% [at 12.7 µM]	
CN(C)/C=C1/C(=O)Nc2ccccc21	-2.73% [at 12.7 µM]	
O=C(CCCN1C(=O)/C(=C/c2ccco2)SC1=S)Nc1ccccc1	-21.4%	
Cc1ccc(-c2nc(CS(=O)(=O)CC(=O)NCc3ccc4c(c3)OCO4)c(C)o2)cc1	1.88% [at 102 µM]	
CC(NC(=O)c1cc2c(=O)n3ccccc3nc2n(C(C)C)c1=N)c1ccccc1 (configuration not stated)	5.1%	
O=C1c2ccccc2NC(c2ccc(-c3cccc(Cl)c3)o2)N1O (configuration not stated)	25.2% [at 12.7 µM]	
O=C(COc1ccccc1[N+](=O)[O-])NC1CC1	8.63% [at 102 µM]	
O=C(NCCS(=O)(=O)NCc1ccc(Cl)cc1)c1ccccc1	-7.35% [at 102 µM]	
